About 13,000 (27%) of roughly 48,000 compounds showed an effect of 50% or more. Some of the results follow.

The test system of the test is Wolbachia pipientis. Nature of the test: Anti-Wolbachia Cell-Based Screen. It is filed as functional. Set-up: scale not given: in the data most compounds retested in dose-response had high values. As to conditions: 5 µM.
Turning to `Cc1cc(N2CCCN(c3nc(C)nc(C)c3C)CC2)ccn1`, the “Percent Effect” value is reported as 23.81%.

`CC(C)OCCOCc1cccc(NC(=O)NCc2ccccn2)c1`: the “Percent Effect” value was 14.04%.

For `Cl.NCc1ccc(OC(F)F)cc1OC(F)F`, the “Percent Effect” value is on record as -11.87%.

`c1ncc2c(n1)CN(Cc1cn3ccsc3n1)CC2`: the “Percent Effect” value was -19.58%.

Consider `CS(=O)(=O)N1CCCCC12CCN(c1nncs1)CC2`, for which the “Percent Effect” value stood at -20.36%.

As for `Cc1nc(C)n(CC2CN(Cc3cccs3)Cc3nccn3C2)n1.O=C(O)C(F)(F)F` (stereo not given), the “Percent Effect” value is reported as 12.7%.

Turning to `Cn1ncc(N2CCC(CNC3Cc4ccccc4C3)C2)cc1=O` (stereo not given), the “Percent Effect” value is given as -0.06487%.

On to `Cn1cc(CCCN2CCN(Cc3cccc(O)c3)CC2)cn1`, for which the “Percent Effect” value is 5.998%.

For the compound `O=C(NC1CC1)C1CCCN1c1ncnc2ccsc12` (stereo not given), the “Percent Effect” value is on record as -11.59%.

As to `COc1ccccc1C1(CNc2snc(Cl)c2C#N)CCCC1`, the “Percent Effect” value is -12.01%.

For the compound `CC(C)CCN(C)C(=O)c1cnc2c(cnn2CC(C)C)c1`, the “Percent Effect” value was 1.745%.

On to `COc1ccnc(CN2CC(=O)N(c3ccc(C)cc3)CC2C)c1OC` (stereo not given), for which the “Percent Effect” value turned out to be -8.096%.

For `CC(=O)CN1CCC2(CC1)c1ccccc1[C@@H](N1CCSCC1)[C@@H]2O`, the “Percent Effect” value is listed as -3.937%.

`O=C(c1ncn2c(C3CCN(CC4CC4)CC3)ccnc12)N1CCCC1`: the “Percent Effect” value is recorded as -17.31%.

In the case of `CCN1CC(=O)NCC12CCN(C(=O)c1ccco1)C2.O=C(O)C(F)(F)F` (stereo not given), the “Percent Effect” value came out at -12.24%.

Take `CCNc1cc2c(nn1)CCN(C(=O)c1ccoc1)C2`: the “Percent Effect” value was found to be 77.15%.

In the case of `c1cc2c(cc1CN1CCC(Cc3noc(C4CC4)n3)CC1)OCCO2`, the “Percent Effect” value is 75.34%.

For `O=C(Cc1ccco1)N1C[C@@H]2COC[C@]2(COCC2CCOCC2)C1`, the “Percent Effect” value was -6.133%.

Take `CO[C@@H]1CCN(C(=O)Cc2ccc(F)cc2)[C@@H]1Cc1cccnc1.O=C(O)C(F)(F)F`: the “Percent Effect” value is listed as 111.8%.

In the case of `Cc1ncc(C(=O)NCCNC(=O)c2ccccc2)s1`, the “Percent Effect” value was found to be 117.1%.

With `Cc1nsc(N2CCN(C(=O)Nc3ccc4[nH]ccc4c3)CC2)n1`, the “Percent Effect” value was found to be 0.5995%.

`O=C1CN(S(=O)(=O)c2ccc(F)cc2)CC(O)CN1CC1CC1` (stereo not given): the “Percent Effect” value amounted to 106.3%.

Regarding `c1ccc(CN2CCOC[C@H]2c2nc(-c3ccncc3)c[nH]2)nc1`, the “Percent Effect” value came out at -4.896%.

For the compound `CCc1cnc(N2CCN(Cc3ccno3)CC2)s1`, the “Percent Effect” value is recorded as 1.528%.

With `CC(=O)N1CCC(NC(=O)CN2CCCc3c(F)ccc(C)c32)CC1`, the “Percent Effect” value is on record as 96.3%.

`Cc1noc([C@H]2C[C@H]3OCC[C@H]3N(Cc3scnc3C)C2)n1.O=C(O)C(F)(F)F.O=C(O)C(F)(F)F`: the “Percent Effect” value is on record as -0.107%.

For `O=C(c1cccc2ncccc12)N1CCCN(c2cccnn2)CC1`, the “Percent Effect” value is on record as -3.765%.

Consider `CCOc1ncccc1CNCc1c(C)nn(C)c1N(C)C`, for which the “Percent Effect” value was 97%.

For `CCN(Cc1nc2c(cnn2C)c(=O)[nH]1)c1ccc(OC)c(OC)c1`, the “Percent Effect” value is recorded as 11.95%.

As to `Cc1noc(CNC(=O)NCCc2ccc(Cl)cc2)n1`, the “Percent Effect” value is reported as -5.738%.

`Nc1ncc(CN2CCC(CCC(=O)NC3CC3)CC2)cn1`: the “Percent Effect” value is given as 2.927%.

Consider `Cc1noc(C(C)Nc2ccc3oc(=O)[nH]c3c2)n1` (stereo not given), for which the “Percent Effect” value is reported as -7.057%.

With `CN1CCC(CO[C@H]2CN(C(=O)c3cccn3C)[C@@H]3COC[C@H]23)CC1`, the “Percent Effect” value was -44.74%.

`CCC(C)NC(=O)Cn1ccc2sc(C)cc2c1=O` (stereo not given): the “Percent Effect” value was found to be 106.2%.

On to `CC(=O)Nc1cccc(C(=O)N(C)C(C)Cc2cc(C)ccn2)c1` (stereo not given), for which the “Percent Effect” value is 4.881%.

Take `COc1nn(C)c2c1CCCN(C(=O)c1cnccn1)C2`: the “Percent Effect” value is on record as 102.6%.

On to `CC(C)CC(=O)N1CC(=O)c2sc(Nc3ccc(F)cc3)nc2C1`, for which the “Percent Effect” value was determined as 97.08%.

In the case of `O=C(CS(=O)(=O)C1CCCC1)NC(c1ccc(F)cc1)C1CC1` (stereo not given), the “Percent Effect” value stood at 106.7%.

As for `COc1cc(-c2cc(NC3CCCC3)nc3[nH]ccc23)nc(N)n1`, the “Percent Effect” value is listed as -4.005%.

For `COc1ccc(Cc2ncc3c(n2)CN(C(=O)CCO)C3)cc1`, the “Percent Effect” value was -39.39%.

For `O=C(Nc1nccs1)NC1CCN(Cc2ccccc2)C1` (stereo not given), the “Percent Effect” value worked out at -7.508%.

As to `COc1cccc(CCNC(=O)CN2CCCC2c2noc(C)n2)c1` (stereo not given), the “Percent Effect” value was -3.314%.

For the compound `Cc1ncc(CN(C)C2CCCN(CCc3ccccc3)C2)n1C` (stereo not given), the “Percent Effect” value came to -4.655%.

`CCn1cc(CN2CCCN(C(=O)c3ccccc3C)CC2)cn1`: the “Percent Effect” value is recorded as 154.9%.

Regarding `CN(Cc1ccccc1Cl)C(C(=O)O)c1ccc(F)c(CO)c1` (stereo not given), the “Percent Effect” value is recorded as -0.8463%.

On to `Cc1nc(CC(=O)N2CCCCC2c2ccn3ccnc3n2)cs1` (stereo not given), for which the “Percent Effect” value is recorded as -8.343%.

On to `N#Cc1cccc(N2CCC(CO)(CCCc3ccccc3)CC2)n1`, for which the “Percent Effect” value is on record as -12.61%.

On to `CCc1nc(C2CCCN(C(=O)c3cccc(Cl)c3)C2)no1` (stereo not given), for which the “Percent Effect” value turned out to be 126.3%.

Take `COc1ccccc1[C@@H]1CN(Cc2nccn2C)C[C@H]1C(=O)O`: the “Percent Effect” value was determined as -20.61%.

With `Cn1ccnc1C1CCN(S(=O)(=O)c2ccc3oc(=O)[nH]c3c2)CC1`, the “Percent Effect” value was -28.87%.

In the case of `CC(=O)N(CCc1nc(-c2cc(C(N)=O)oc2C)cs1)C(C)C`, the “Percent Effect” value was found to be 1.206%.

On to `Cc1nn(C)c2nc(N(CCN(C)C)C3CCCC3)sc12`, for which the “Percent Effect” value turned out to be -1.05%.

In the case of `COc1cc(OC)c(-c2nc3c([nH]2)c(C2CC2)nn3C)cc1OC`, the “Percent Effect” value was 11.95%.

For `CCNC(=O)N1CC2=CC(C)(C)COc3ccc(OC)c(c32)C1`, the “Percent Effect” value is 61.47%.

On to `O=C(N[C@H]1CC[C@H](O)CC1)c1ccc2nc(-c3ccccc3)cn2c1`, for which the “Percent Effect” value is -19.25%.

Regarding `CN(Cc1nc2ccccc2c(=O)[nH]1)C[C@@H]1CCCN2CCCC[C@H]12`, the “Percent Effect” value amounted to -19.12%.

Consider `CC(=O)N1CC2(CCN(C(=O)c3cccc4[nH]ccc34)CC2)C1`, for which the “Percent Effect” value is recorded as -2.889%.

For `c1ccc2nc(N3CCCC(Cn4cncn4)C3)cnc2c1` (stereo not given), the “Percent Effect” value is on record as 3.637%.

On to `Cc1cc(C(=O)N2CCCC3(COCCN(c4ccccc4)C3)C2)[nH]n1` (stereo not given), for which the “Percent Effect” value was -3.26%.

With `Cc1cccc(C(=O)NCc2ccc(CS(N)(=O)=O)cc2)n1`, the “Percent Effect” value is 93.95%.

Take `O=C(CN1CCOc2ccc(Cl)cc21)NCc1ncc[nH]1`: the “Percent Effect” value is reported as -5.45%.

As to `O=C(N1CCOCC1)N1CCC(Nc2ccncn2)CC1`, the “Percent Effect” value is 6.366%.

`CNS(=O)(=O)Cc1ccc(CNC(=O)c2cccc(C)n2)cc1`: the “Percent Effect” value is given as 2.12%.

For `O=C(CCn1ncc2ccccc21)N1CCCC(Cc2cccnc2)C1` (stereo not given), the “Percent Effect” value is reported as 101.6%.

Take `Cc1cccnc1CN(C)C(C(=O)O)c1ccc(C(C)(C)C#N)cc1` (stereo not given): the “Percent Effect” value was -18.01%.

These data come from ChEMBL document CHEMBL3988442, “University of Dundee, Small-Polar-MMV Screening Library” (2021).
